# IDH1 R132H inh: qHTS for Inhibitors of mutant isocitrate dehydrogenase 1 (IDH1): qHTS; AID 602179, 2012; IDH1-R132H enzyme, NADPH consumption, diaphorase/resazurin fluorescence; Potency, µM (series often up to 76.6 µM), for inactives: top-dose activity change, negative = inhibition, actives largely listed as inhibitors; Isocitrate dehydrogenase [NADP] cytoplasmic (Homo sapiens), O75874; 390,000 tested, 0.093% active; note: % is set by controls: 0 for no effect and ±100 for the full control effect; nearly all actives have a fitted effect of over 65% in size
#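 IDH1-R132H (0.5 ug/mL) preincubated 30 min with compound, then NADPH (0.016 mM) and alpha-KG (2 mM) added; 80 min at RT, pH 7.5. Remaining NADPH coupled via diaphorase/resazurin to fluorescence (540/590 nm); concentration-response curves normalized to no-enzyme control.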
# TrxR1 substrate: qHTS Assay for Substrates of Mammalian Selenoprotein Thioredoxin Reductase 1 (TrxR1): qHTS. Thioredoxin reductase 1, cytoplasmic (Rattus norvegicus), O89049. purified TrxR1 substrate turnover, NADPH consumption readout. Potency, µM (series often up to 114 µM), for inactives: at the top dose activity change, negative = substrate turnover. 390,000 tested, 0.01% active. AID 588456, 2011; note: % is set by controls: 0 for no effect and ±100 for the full control effect; nearly all actives have a fitted effect of over 50% in size
# Target sequence (O89049 whole entry, looked up): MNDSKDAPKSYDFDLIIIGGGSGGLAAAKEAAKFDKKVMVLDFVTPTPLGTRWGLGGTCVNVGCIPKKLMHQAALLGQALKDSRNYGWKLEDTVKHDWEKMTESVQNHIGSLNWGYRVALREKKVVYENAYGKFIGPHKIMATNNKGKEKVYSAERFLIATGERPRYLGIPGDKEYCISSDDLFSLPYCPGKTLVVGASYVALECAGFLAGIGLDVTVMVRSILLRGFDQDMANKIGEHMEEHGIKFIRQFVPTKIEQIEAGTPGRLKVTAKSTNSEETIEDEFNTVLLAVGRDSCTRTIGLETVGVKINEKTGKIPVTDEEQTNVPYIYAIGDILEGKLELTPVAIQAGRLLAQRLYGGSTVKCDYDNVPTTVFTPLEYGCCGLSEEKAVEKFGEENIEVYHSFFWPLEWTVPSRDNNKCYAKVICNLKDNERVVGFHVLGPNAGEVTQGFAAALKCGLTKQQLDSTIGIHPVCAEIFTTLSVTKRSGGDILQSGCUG
#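 Rat TrxR1, dispensed at 90 nM, was prereduced with 400 uM NADPH (final) for 5 min at ~22 deg C, then incubated with compound 15 min before 400 uM selenite. A first-read NADPH fluorescence drop versus no-compound background flagged substrates.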
# GLP1R ag: qHTS of GLP-1 Receptor Agonists; 380,000 tested, 0.007% active; AID 624172, 2012; Potency, µM (highest dose often 45.6 µM), without a hit: at the highest dose activation, hits mostly activators; Glucagon-like peptide 1 receptor (Homo sapiens), P43220; HEK293 GLP-1R CRE-luciferase, luminescence, 4-6 h; cells express a hypersensitive GLP-1R form; note: % of control where 0% means no effect
# GLP1R inv ag: qHTS of GLP-1 Receptor Inverse Agonists (Inhibition Mode); Potency, µM (doses to about 38.3 µM), for the others: top-dose activity change, negative = inhibition, hits mostly inhibitors; Glucagon-like peptide 1 receptor (Homo sapiens), P43220; HEK293 GLP-1R CRE-luciferase, luminescence, 24 h; GLP-1R form is constitutively active; 410,000 tested, 1.6% active; note: % is set by controls: 0 for no effect and ±100 for the full control effect; nearly all actives have a fitted effect of over 55% in size
#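 Assay principle: reduced luminescence from a cAMP-responsive reporter in HEK293 cells co-expressing a constitutively active GLP-1R. Conditions: 24 hr compound incubation, 37 deg C, 5% CO2.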
# GLP1R cytotox: qHTS of GLP-1 Receptor Inverse Agonists: Cytotox Screen; AID 624418, 2012; HEK293 cAMP-luciferase reporter cells, luminescence, 24 h; Potency, µM (highest dose often 38.3 µM), for the others: at the highest dose activity change, negative = inhibition, actives largely listed as inhibitors; 410,000 tested, 0.13% active;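 note: loss of luciferase light is scored as toxicity; % is set by controls: 0 for no effect and ±100 for the full control effect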
#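 Quantitative HTS format, 1536 wells, 200 cells/uL seeded. Compounds: 23 nL, 24 h, 37 °C. Detection: luciferase reagent, luminescence at 12 min RT; decreased signal taken as cytotoxic.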
# TrxR1 inh: qHTS Assay for Inhibitors of Mammalian Selenoprotein Thioredoxin Reductase 1 (TrxR1): qHTS; Thioredoxin reductase 1, cytoplasmic (Rattus norvegicus), O89049; recombinant rTrxR1, NADPH fluorescence consumption, selenite substrate; Potency, µM (top dose mostly 114 µM), without a hit: top-dose activity change, negative = inhibition, actives largely listed as inhibitors; 390,000 tested, 1% active; note: % is set by controls: 0 for no effect and ±100 for the full control effect; nearly all actives have a fitted effect of over 65% in size
#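 Rat TrxR1 (90 nM in the dispensed reagent) was pre-reduced with 400 uM NADPH for 5 min at room temperature, then incubated with compound for 15 min. After 400 uM selenite was added, NADPH fluorescence (Ex 340/Em 450 nm) was followed for 8 min.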
# Numbers without * were called inactive; ? = inconclusive; . = not tested or not shown; ! = not active in a repeat; [ ] = dose if it differs, or a comment. Rows were chosen to be rich in hits. Some 2.7% of all compounds tested hit in one or more screens of this group. Calls come from the whole dose curve; as a rule, active = well fitted curve in the direction sought with a large enough effect; inconclusive = small, poorly fitted or top-dose-only effect, or another doubt; inactive = no such curve, though single readings can be large; an effect the other way counts as inactive or inconclusive. Potency is the fitted concentration of half-maximal effect.
SMILES,IDH1 R132H inh,TrxR1 substrate,GLP1R ag,GLP1R inv ag,GLP1R cytotox,TrxR1 inh
c1ccc(C(c2nnnn2Cc2ccco2)N2CCN(c3nc4ccccc4s3)CC2)cc1 (stereo unspecified),2%,10%[57.1 µM],-6%,7.9µM*,-12%,-9%[57.1 µM]
O=C(NC1CCCCC1)N1CCN(c2ccccc2)CC1,0%,17%[57.1 µM],-5%,-13%,-10%,20%[57.1 µM]
CC(=O)Nc1ccc(NC(=S)NC(=O)C2CCCC2)cc1,12%,1%,0%,7%,-7%,?
COC1=CC(=O)C(OC)=C(OC)C1=O,22%,-9%,-6%,?,?,50µM*
Cc1ccc(NS(=O)(=O)c2ccc(C(=O)N3CCCN(C)CC3)cc2)cc1,9%,-2%,0%,5.6µM*,0%,-13%
COc1cc(SC)ccc1C(=O)Nc1ccc(Br)cn1,14%,0%,-6%,?,2%,14%
CC1(C)C(=O)N(OCc2ccccc2)C(C)(C)C(=O)N1OCc1ccccc1,5%,-3%,1%,10µM*,-4%,-8%
COC(=O)c1c(-c2ccc(OC)cc2)oc2ccccc12,0%,112%[57.1 µM],5%,-26%,5%,139%
N#C/C(C(=O)N1CCCCC1)=C1\Nc2ccccc2S1,-1%,-7%,-14%,11%,-15%,-6%
CCCCCCCCCCCCOC(=O)N1CCN(/[N+]([O-])=N/Oc2ccc([N+](=O)[O-])cc2[N+](C)=O)CC1,.,-7%[0.457 µM],.,.,.,50µM*
Cc1ccc2[nH]cc(C(O)c3c[nH]c4ccc(C)cc34)c2c1,.,0%,.,.,.,12%
COc1cc(/C=C2\N=C3CCCCCN3C2=O)ccc1O,3%,?,19%,-1%,?,50µM*
CCN1C(=O)c2ccccc2C1Nc1cccc(OCCN2CCCCC2)c1 (stereo unspecified),.,.,-1%,.,.,.
COc1ccc(Br)cc1[C@H]1[C@@H]2C=CCC[C@@]2(C)C(=O)N1Cc1ccccc1,-21%,11%[57.1 µM],5%,4.5µM*,-15%,10%[57.1 µM]
CCc1nn2c(-c3ccccc3OC)ccnc2c1-c1ccccc1,17%,5%,0%,10µM*,2%,17%[11.4 µM]
Cc1ccc(-c2nn(-c3cccc(F)c3)cc2CN(Cc2nccn2C)C(C)C)o1,5%,19%,0%,?,?,-62%
COc1ccccc1C(=O)N1CCC(c2noc(-c3ccc(S(=O)(=O)N4CCCC4)cc3)n2)CC1,-6%,-7%,.,?,-3%,14%
c1cnc2[nH]ccc2c1,.,6%,.,.,.,23%
COc1ccc(S(=O)(=O)NCC(c2ccco2)S(=O)(=O)c2ccc(C)cc2)cc1C (stereo unspecified),7%,1%[57.1 µM],.,-23%,3%,11µM*
Cc1ccc2oc(-c3ccc(C)c(NC(=O)/C=C/c4ccco4)c3)nc2c1,15%,3%,0%,3%,-2%,32µM*
CCOC(=O)N1CCN(C(=O)CSc2cc(C)nc3c(-c4ccccc4OC)c(C)nn23)CC1,2%,-9%,6%,13µM*,?,-4%
Cc1cc(C(=O)N/N=C/c2ccc(N(C)C)o2)cs1,-5%,2%,-3%,51%,-2%,14µM*
Fc1ccc(/C=C/c2ccc3ccccc3n2)cc1,.,-15%,.,.,.,?
Cc1ccc(-c2nc3c(c(=O)[nH]c(=O)n3Cc3ccccc3)n2C)o1,-3%,17%[57.1 µM],-11%,13%,-25%,32µM*
O=C(C1=C(O)C(=O)N(CCN2CCOCC2)C1c1cccc(O)c1)c1cc2ccccc2o1 (stereo unspecified),2%,-3%,1%,5%,5%,50µM*
SMILES,IDH1 R132H inh,TrxR1 substrate,GLP1R ag,GLP1R inv ag,GLP1R cytotox,TrxR1 inh
CCOC(=O)N1CCc2c(sc3c2c(=O)n(Cc2ccccc2)c(=O)n3Cc2cccc(C)c2)C1,-17%,-1%,8%,10µM*!,3%,10%
CCCCc1nc(NCCNC(=O)c2ccccc2)c(C#N)c2c1CSC(C)(C)C2,-1%,11%[57.1 µM],-34%,8.9µM*,?,-1%[57.1 µM]
c1coc(-c2nc3n(n2)C2(CCCCC2)[C@@H]2CCCC[C@@H]2N3)c1,-3%,1%,.,?,4%,-12%
CCc1oc(C(=O)O)cc1CN(CC)CC,0%,-3%,-3%,0%,20%,7%
CN(C)CCC(=O)c1ccc(F)cc1,7%,8%,0%,20%,0%,1.1µM*
O=C(CNc1ccc(Br)cc1)Nc1ccc(S(=O)(=O)N2CCCC2)cc1,3%,-10%,-15%,10µM*,-27%,-2%
COc1cccc2c1cc1c(=O)n(CC(=O)N3CCN(c4cccc(C(F)(F)F)c4)CC3)nc(C)n12,-13%,19%,.,-13%,0%,20%
CCOC(=O)c1c(C)[nH]c(CCC(=O)Nc2cc(C)ccc2OC)c1C,7%,2%[57.1 µM],.,-8%,3%,9%[57.1 µM]
Fc1ccc(Nc2c3c(nc4ccccc24)CCC3)cc1,6%,5%[11.4 µM],0%,?,-29%,21%[11.4 µM]
Cn1c(=O)c2c(nc(N3CCOCC3)n2Cc2ccc(Br)cc2)n(C)c1=O,-9%,3%,0%,1%,-2%,17%
CC(/C=N/NC(=O)CSc1nc2ccccc2n1C)=C\c1ccco1,3%,-13%,3%,-30%,?,79µM*
COc1ccc(/C=N/NC(=O)c2cccnc2)cc1CN1CCCc2ccccc21,0%,6%[57.1 µM],8%,10µM*,7%,37%[57.1 µM]
Cc1ccccc1NC(=O)c1c(C)oc2ccc(O)c(CN(C)Cc3ccccc3)c12,-2%,-7%,.,?,-5%,1%
CN(C)CCCN(C(=O)c1ccco1)c1nc2ccc(Br)cc2s1,4%,0%,8%,3.2µM*,?,3%
CCCCOc1ccccc1C1CC(=O)Nc2ccc3ccccc3c21 (stereo unspecified),4%,5%,.,?,-23%,41%
CC(C)(C)c1ccc(OCCOCCn2c(-c3ccc(Cl)cc3)nc3ccccc3c2=O)cc1,5%,-2%,.,6%,7%,7%
COc1ccc(CCNC[C@H](O)COc2cccc(C)c2)cc1OC,.,.,3%,.,.,.
CCCCNc1c(-c2ccc(SC3CCCCC3)c(OC)c2)nc2ccc(C)cn12,0%,108%,-3%,8.9µM*,0%,75%
